Test results reported in PubChem BioAssay (NCATS).
Records with an inconclusive call do not appear. The source made the active and inactive calls. Unless noted, calls follow the shape of the dose curve; as a rule, active = well fitted curve in the direction sought with a large enough effect; inconclusive = small, poorly fitted or top-dose-only effect, or another doubt; inactive = no such curve, though single readings can be large; an effect the other way counts as inactive or inconclusive.

Assays:
[1] = target: D(1A) dopamine receptor (Homo sapiens) (UniProt P21728); assay: HTS Assay for Allosteric Agonists of the Human D1 Dopamine Receptor: Primary Screen for Potentiators (AID 488982); also: 0% is about no effect
D(1A) dopamine receptor (Homo sapiens), sequence (P21728 whole entry, looked up): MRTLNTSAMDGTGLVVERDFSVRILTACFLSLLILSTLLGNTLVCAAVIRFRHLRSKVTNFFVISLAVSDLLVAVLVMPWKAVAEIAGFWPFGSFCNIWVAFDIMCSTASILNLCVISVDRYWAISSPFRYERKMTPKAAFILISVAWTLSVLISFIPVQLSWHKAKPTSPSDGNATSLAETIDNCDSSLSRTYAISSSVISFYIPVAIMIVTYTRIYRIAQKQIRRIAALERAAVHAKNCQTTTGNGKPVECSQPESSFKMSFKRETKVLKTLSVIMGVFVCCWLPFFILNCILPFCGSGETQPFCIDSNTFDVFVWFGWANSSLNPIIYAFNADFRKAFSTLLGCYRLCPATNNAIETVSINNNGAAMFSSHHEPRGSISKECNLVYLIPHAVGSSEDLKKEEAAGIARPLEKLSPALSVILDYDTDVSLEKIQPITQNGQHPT
Method in brief: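 Calcium flux in an inducible, force-coupled HEK293 Trex D1 line (overnight at 30 C): agonist mode is the 180 s kinetic read after compound; potentiator mode is the following 180 s read after dopamine at EC20.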

[2] = target: D(1A) dopamine receptor (Homo sapiens) (UniProt P21728); assay: HTS Assay for Allosteric Agonists of the Human D1 Dopamine Receptor: Primary Screen for Antagonists (AID 488983);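 also: calcium flux response to an EC80 dopamine challenge measured with no-wash dye; % is scaled to controls: 0 for no effect and ±100 for the full control effect; nearly all actives have a fitted effect of over 65% in size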
Method in brief: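 Calcium flux readout, no-wash dye, inducible HEK293 T-REx D1 line (force-coupled). Compound added after 10 s baseline, 180 s kinetic read; then dopamine at EC80, further 180 s read.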

[3] = Validation screen for small molecules that induce genotoxicity in human embryonic kidney (HEK293T) cells expressing luciferase-tagged ELG1 (AID 493106); also: 0% is about no effect
Method in brief: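 qHTS format; 2,000 HEK293T ELG1-luc cells/well; 23 nL compound via pin tool; 16 hr, 37 °C/5% CO2; ONE-Glo, 30 min RT; luminescence read.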

[4] = target: ATPase family AAA domain-containing protein 5 (Homo sapiens) (UniProt Q96QE3); assay: Validation screen for small molecules that inhibit ELG1-dependent DNA repair in human embryonic kidney (HEK293T) cells expressing luciferase-tagged ELG1 (AID 493107); also: nearly all actives have a fitted effect of over 70% in size; also: potency is read from the fitted curve at half-maximal effect
ATPase family AAA domain-containing protein 5 (Homo sapiens), sequence (Q96QE3 whole entry, looked up, the tested form may be a part): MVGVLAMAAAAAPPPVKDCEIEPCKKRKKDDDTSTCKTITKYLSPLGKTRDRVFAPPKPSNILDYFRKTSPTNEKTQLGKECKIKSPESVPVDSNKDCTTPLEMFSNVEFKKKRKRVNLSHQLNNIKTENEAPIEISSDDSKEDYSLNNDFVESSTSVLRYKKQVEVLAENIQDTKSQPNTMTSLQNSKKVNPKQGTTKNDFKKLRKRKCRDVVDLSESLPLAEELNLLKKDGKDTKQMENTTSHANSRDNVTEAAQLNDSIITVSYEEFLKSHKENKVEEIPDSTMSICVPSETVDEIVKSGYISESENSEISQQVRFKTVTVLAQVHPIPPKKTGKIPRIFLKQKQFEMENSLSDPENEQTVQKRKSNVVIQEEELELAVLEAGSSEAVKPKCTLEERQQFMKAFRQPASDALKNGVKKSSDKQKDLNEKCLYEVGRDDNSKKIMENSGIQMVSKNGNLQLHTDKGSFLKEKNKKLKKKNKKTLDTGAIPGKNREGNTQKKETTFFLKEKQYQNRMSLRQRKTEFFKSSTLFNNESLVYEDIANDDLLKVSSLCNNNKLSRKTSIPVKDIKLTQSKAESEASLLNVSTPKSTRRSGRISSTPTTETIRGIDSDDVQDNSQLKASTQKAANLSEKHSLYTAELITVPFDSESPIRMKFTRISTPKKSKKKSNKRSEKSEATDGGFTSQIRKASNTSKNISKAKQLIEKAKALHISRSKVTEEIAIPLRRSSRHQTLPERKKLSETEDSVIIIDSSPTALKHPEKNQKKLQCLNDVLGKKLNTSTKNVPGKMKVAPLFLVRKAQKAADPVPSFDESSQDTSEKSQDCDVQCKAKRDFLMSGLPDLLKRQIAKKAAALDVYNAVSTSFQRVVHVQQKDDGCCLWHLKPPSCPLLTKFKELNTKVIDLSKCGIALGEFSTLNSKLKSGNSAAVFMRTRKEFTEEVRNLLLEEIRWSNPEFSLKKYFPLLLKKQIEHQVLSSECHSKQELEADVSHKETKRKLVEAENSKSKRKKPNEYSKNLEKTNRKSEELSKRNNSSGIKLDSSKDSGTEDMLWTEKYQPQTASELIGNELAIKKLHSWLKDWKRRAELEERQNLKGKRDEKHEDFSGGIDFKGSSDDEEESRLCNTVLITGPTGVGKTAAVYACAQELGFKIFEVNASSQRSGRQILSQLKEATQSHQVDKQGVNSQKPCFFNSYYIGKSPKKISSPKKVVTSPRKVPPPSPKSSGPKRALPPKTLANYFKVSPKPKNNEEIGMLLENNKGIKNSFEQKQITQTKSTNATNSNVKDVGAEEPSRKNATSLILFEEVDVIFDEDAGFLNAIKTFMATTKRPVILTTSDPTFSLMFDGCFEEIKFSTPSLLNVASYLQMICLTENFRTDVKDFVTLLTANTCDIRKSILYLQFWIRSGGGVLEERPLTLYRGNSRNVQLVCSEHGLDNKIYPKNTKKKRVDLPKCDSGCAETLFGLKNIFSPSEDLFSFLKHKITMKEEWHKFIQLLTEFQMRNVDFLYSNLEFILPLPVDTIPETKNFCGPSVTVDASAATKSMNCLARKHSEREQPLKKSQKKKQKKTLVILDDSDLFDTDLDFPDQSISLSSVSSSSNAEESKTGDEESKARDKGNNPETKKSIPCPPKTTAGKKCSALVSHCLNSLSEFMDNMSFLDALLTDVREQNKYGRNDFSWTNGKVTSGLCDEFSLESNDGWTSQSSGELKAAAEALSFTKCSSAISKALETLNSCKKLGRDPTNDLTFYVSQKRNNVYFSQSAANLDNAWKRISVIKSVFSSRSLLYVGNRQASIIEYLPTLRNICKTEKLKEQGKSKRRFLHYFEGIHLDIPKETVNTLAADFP
Method in brief: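 ELG1-luciferase HEK293T reporter; 5-fluorouridine + compound/DMSO, 16 hr, 37 °C, 5% CO2; ONE-Glo 30 min RT; luminescence read, qHTS format.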

[5] = target: Thyrotropin-releasing hormone receptor (Homo sapiens) (UniProt P34981); assay: qHTS for Small Molecule Agonists and Allosteric Enhancers of Human TRH Receptor: Validation Screen for Agonists (AID 493127;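 active = calcium activation more than 3 SD above the typical response in the agonist read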;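 also: intracellular calcium rise by fluo-8 fluorescence before TRH EC20 addition; 0% is about no effect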); conditions: TRH receptor agonist cell assay; at 2 µM; stronger effect = higher value
Thyrotropin-releasing hormone receptor (Homo sapiens), sequence (P34981 whole entry, looked up): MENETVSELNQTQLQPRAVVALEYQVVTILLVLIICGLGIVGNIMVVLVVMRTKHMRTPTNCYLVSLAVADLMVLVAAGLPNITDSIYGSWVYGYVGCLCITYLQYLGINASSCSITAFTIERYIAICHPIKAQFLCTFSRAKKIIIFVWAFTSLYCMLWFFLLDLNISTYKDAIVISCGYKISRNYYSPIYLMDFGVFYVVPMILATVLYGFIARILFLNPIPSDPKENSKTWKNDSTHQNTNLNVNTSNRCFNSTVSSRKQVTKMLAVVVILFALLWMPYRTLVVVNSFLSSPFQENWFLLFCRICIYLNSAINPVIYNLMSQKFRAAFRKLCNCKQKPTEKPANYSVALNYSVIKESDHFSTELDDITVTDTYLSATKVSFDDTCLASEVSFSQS
Method in brief: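 Read-out: intracellular calcium release measured kinetically by FDSS (fluo-8, ex 480/em 530 nm), 1 reading/s after a 10-cycle baseline. TRHR cells, 2000/well, cultured 18 h at 33.5C, dye-loaded at room temp. Compound-evoked positive calcium signal flags agonists.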

[6] = Nrf2 qHTS screen for inhibitors: Validation (AID 493153; active = well fitted inhibition curve with a large enough effect in the main read-out, with a control signal flat, not every such curve was filed as active); conditions: Potency: luciferase luminescence; viability change: measured here: cytotoxicity max response
Method in brief: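 Concentration-response test in A549 ARE_Fluc reporter cells (5% FBS OPTI-MEM), compound exposure 18-24 h at 37°C, 5% CO2. Cell viability measured first by CellTiter-Fluor fluorescence; ARE-driven luciferase luminescence then measured as Nrf2 activity.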

[7] = qHTS for Inhibitors of Cell Surface uPA Generation: Validation Assay (AID 493164);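 also: RAW 264.7 macrophage cells exposed to compound for 18 h; 0% is about no effect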
Method in brief: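 Compounds are titrated over seven points (2.45 nM–38.3 uM final) onto pre-plated RAW 264.7 cells and incubated for 18 h. Retained intracellular ATP, measured with ATP-Lite, indicates blocked lethal factor entry.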

[8] = target: Galactokinase (Homo sapiens) (UniProt P51570); assay: qHTS Validation Assay for Inhibitors of Human Galactokinase (GALK) (AID 493189); also: 0% is about no effect
Galactokinase (Homo sapiens), sequence (P51570 whole entry, looked up): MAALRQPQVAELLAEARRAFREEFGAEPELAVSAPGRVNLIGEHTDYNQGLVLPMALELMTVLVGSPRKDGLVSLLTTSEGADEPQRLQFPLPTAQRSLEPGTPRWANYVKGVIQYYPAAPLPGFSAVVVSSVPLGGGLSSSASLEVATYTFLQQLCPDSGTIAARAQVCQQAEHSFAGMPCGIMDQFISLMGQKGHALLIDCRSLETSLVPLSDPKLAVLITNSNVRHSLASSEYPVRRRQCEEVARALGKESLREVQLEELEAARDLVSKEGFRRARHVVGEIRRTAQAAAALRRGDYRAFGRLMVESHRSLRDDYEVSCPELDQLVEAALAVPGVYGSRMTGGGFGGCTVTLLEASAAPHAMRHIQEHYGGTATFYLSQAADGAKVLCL
Method in brief: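 Luminescence from leftover ATP (Kinase-Glo Plus, 10 min) served as read-out after a 1 h room-temperature reaction of 5 nM GALK, 100 uM galactose and 35 uM ATP at pH8.0.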

[9] = target: ATP-dependent 6-phosphofructokinase (Trypanosoma brucei brucei) (UniProt O15648); assay: qHTS Assay to Find Inhibitors of T. brucei phosphofructokinase: hit validation (AID 492961);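 also: luminescence reports ADP formed as PFK phosphorylates fructose-6-phosphate with ATP; series mostly up to about 51 µM; % is scaled to controls: 0 for no effect and ±100 for the full control effect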
ATP-dependent 6-phosphofructokinase (Trypanosoma brucei brucei), sequence (O15648 whole entry, looked up): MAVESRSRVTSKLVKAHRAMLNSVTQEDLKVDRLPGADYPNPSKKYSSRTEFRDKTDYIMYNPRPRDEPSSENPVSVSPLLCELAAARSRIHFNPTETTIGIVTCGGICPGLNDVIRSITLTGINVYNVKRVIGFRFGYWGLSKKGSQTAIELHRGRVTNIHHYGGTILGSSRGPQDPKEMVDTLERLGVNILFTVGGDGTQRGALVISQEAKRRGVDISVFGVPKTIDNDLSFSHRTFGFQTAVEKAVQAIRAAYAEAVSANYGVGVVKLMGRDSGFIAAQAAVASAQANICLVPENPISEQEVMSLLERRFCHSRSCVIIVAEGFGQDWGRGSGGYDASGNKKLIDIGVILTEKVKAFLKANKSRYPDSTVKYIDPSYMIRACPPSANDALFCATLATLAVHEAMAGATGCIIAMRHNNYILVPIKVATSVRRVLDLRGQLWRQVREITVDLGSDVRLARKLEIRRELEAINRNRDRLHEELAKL
Method in brief: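 Measures ADP output of PFK (1.25 nM) at 0.1 mM ATP, 0.5 mM F6P, pH 8.0 TEA buffer with 5 mM MgCl2. No-enzyme wells define full inhibition; uninhibited enzyme wells define zero.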

O=C(O)c1cc(=O)c2ccccc2[nH]1
inactive: Potency [1] | Potency [2] | Potency [3] | Potency [4] | activation [5] 0.125% | Potency [6] | outcome [7] | Potency [8]
-7.12%: viability change [6]

Cc1ccccc1CNc1ncnc2c1ncn2C1OC(CO)C(O)C1O (configuration not stated)
inactive: Potency [1] | Potency [2] | outcome [9] | activation [5] 1.31% | outcome [7] | Potency [8]
active: Potency [4] 13 µM

NCCNC(=O)c1ncsc1-c1cccc(F)c1
inactive: Potency [1] | Potency [2] | Potency [3] | Potency [4] | activation [5] -2.38% | Potency [6] | outcome [7] | Potency [8]
1.7%: viability change [6]

O=C(O)CCCC[C@@H]1CCSS1
inactive: Potency [1] | Potency [2] | Potency [3] | Potency [4] | activation [5] 0.438% | Potency [6] | outcome [7] | Potency [8]
5.5%: viability change [6]

NCCCCC(=O)O
11.5%: viability change [6]
inactive: Potency [1] | Potency [2] | Potency [3] | Potency [4] | activation [5] -0.25% | Potency [6] | outcome [7] | Potency [8]

C=C[C@H]1CN2CC[C@@H]1C[C@@H]2[C@@H](O)c1ccnc2ccc(OC)cc12
inactive: Potency [1] | Potency [2] | Potency [3] | Potency [4] | Potency [6] | outcome [7]
-1.39%: viability change [6]

N=C(N)SCCc1ccc(CCSC(=N)N)cc1
inactive: Potency [1] | Potency [2] | Potency [3] | Potency [4] | activation [5] 1.12% | Potency [6] | outcome [7] | Potency [8]
-6.92%: viability change [6]

O=C(O)CNC(=O)C(CS)Cc1ccccc1 (configuration not stated)
inactive: Potency [1] | Potency [2] | Potency [3] | Potency [4] | activation [5] 0.625% | Potency [6] | outcome [7] | Potency [8]
2.31%: viability change [6]

CCCCN1CCC(n2c(=O)[nH]c3ccccc32)CC1
-4.5%: viability change [6]
inactive: Potency [1] | Potency [2] | Potency [3] | Potency [4] | activation [5] 1% | Potency [6] | outcome [7] | Potency [8]

CO/S(=N\S(=O)(=O)c1ccc(Cl)cc1)c1ccc([N+](=O)[O-])cc1 (configuration not stated)
-1.86%: viability change [6]
inactive: Potency [1] | Potency [2] | Potency [3] | Potency [4] | Potency [6] | outcome [7]

CCCCCC(O)c1cccc(OCc2ccc3ccccc3n2)c1 (configuration not stated)
inactive: Potency [1] | Potency [2] | Potency [3] | Potency [4] | activation [5] -5.62% | outcome [7] | Potency [8]

CN(C)CCC(c1ccc(Cl)cc1)c1ccccn1 (configuration not stated)
7.36%: viability change [6]
inactive: Potency [1] | Potency [2] | Potency [3] | Potency [4] | activation [5] 1.12% | Potency [6] | outcome [7] | Potency [8]

CCNC(=O)[C@H]1O[C@@H](n2cnc3c(N)nc(NCCc4ccc(CCC(=O)O)cc4)nc32)[C@H](O)[C@@H]1O
inactive: Potency [1] | Potency [2] | Potency [3] | Potency [4] | Potency [6] | outcome [7]
0.951%: viability change [6]

Nc1nc(Cl)nc2c1ncn2[C@@H]1O[C@H](CO)[C@@H](O)[C@H]1O
-2.02%: viability change [6]
inactive: Potency [1] | Potency [2] | Potency [3] | Potency [4] | Potency [6] | outcome [7]

O=C1NC(O)=NC1(c1ccccc1)c1ccccc1
inactive: Potency [1] | Potency [2] | Potency [3] | Potency [4] | activation [5] 0.125% | Potency [8]

O=C(O)CC1CCCc2ccccc2C1O (configuration not stated)
2.15%: viability change [6]
inactive: Potency [1] | Potency [2] | Potency [3] | Potency [4] | activation [5] 0.625% | Potency [6] | outcome [7] | Potency [8]

NCCCCCCCCCCN
-2.16%: viability change [6]
inactive: Potency [1] | Potency [2] | Potency [3] | Potency [4] | activation [5] 0.938% | Potency [6] | outcome [7] | Potency [8]

COc1ccccc1CNCCCCCCNCCCCCCCCNCCCCCCNCc1ccccc1OC
-8.09%: viability change [6]
inactive: Potency [1] | Potency [2] | Potency [3] | Potency [4] | activation [5] 0.938% | Potency [6] | outcome [7] | Potency [8]

CC1CN(S(=O)(=O)c2cccc3cnccc23)CCN1 (configuration not stated)
active: Potency [4] 20.6 µM
1.98%: viability change [6]
inactive: Potency [1] | Potency [2] | Potency [3] | activation [5] 1.06% | Potency [6] | outcome [7] | Potency [8]

NC[C@H]1O[C@@H](n2cnc3c(N)ncnc32)[C@H](O)[C@@H]1O
9.27%: viability change [6]
inactive: Potency [1] | Potency [2] | Potency [3] | Potency [4] | Potency [6] | outcome [7]

CCCN(CC1CC1)c1nc(C)nc(Nc2c(Cl)cc(Cl)cc2Cl)c1Cl
7.51%: viability change [6]
inactive: Potency [1] | Potency [2] | Potency [3] | Potency [4] | activation [5] -7.44% | Potency [6] | outcome [7] | Potency [8]

C=C[C@@H]1CN2CC[C@@H]1C[C@H]2[C@H](O)c1ccnc2ccc(OC)cc12
-4.66%: viability change [6]
inactive: Potency [1] | Potency [2] | Potency [3] | Potency [4] | Potency [6] | outcome [7]

CC(C)Cc1ccc([C@H](C)C(=O)O)cc1
6.18%: viability change [6]
inactive: Potency [1] | Potency [2] | Potency [3] | Potency [4] | activation [5] 0.688% | Potency [6] | outcome [7]
